Laboratory results taken from PubChem BioAssay AID1159580 (chemical genetic matrix, 2015).
Values joined by “and” are separate entries in the source; they are usually repeats but may differ in a detail not shown here. Identical values can stand only once. About 2,000 (36%) of roughly 5,500 compounds were called active. Roughly 18% stayed inconclusive and do not appear here. Rule as the data show it: active = normalized growth mostly below about 0.91 (no sharp cut-off); inconclusive = no clear call, values can overlap the other calls; inactive = mostly above about 0.92. The list shows a part of the results.

Experiment: chemical genetic growth profiling, strain panel (AID 1159580);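 also: tested at 20 µM; growth read once vehicle control cultures reached saturation at 30 °C; 1 = growth at the plate median or of vehicle wells; lower values mean less growth of the strain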
Conditions: S. cerevisiae deletion strains, growth OD

Measured: normalized growth

CNc1ccccc1C(=O)N1CCc2c([nH]c3ccccc23)C1=O
inactive: locus YAL021C, strain ccr4, stronger effect = lower value 0.962 | locus YAL026C, strain drs2, stronger effect = lower value 1 | locus YAL030W, strain snc1, stronger effect = lower value 0.995 | locus YBL061C, strain skt5, stronger effect = lower value 1 | locus YBR009C, strain hhf1, stronger effect = lower value 0.981 | locus YBR021W, strain FUR4, stronger effect = lower value 0.954 | locus YBR023C, strain chs3, stronger effect = lower value 1 | locus YBR171W, strain sec66, stronger effect = lower value 0.991 | locus YBR229C, strain ROT2, stronger effect = lower value 1.01 | locus YBR231C, strain swc5, stronger effect = lower value 0.996 | locus YBR279W, strain paf1, stronger effect = lower value 0.992 | locus YCL011C, strain gbp2, stronger effect = lower value 0.983 | locus YCL016C, strain dcc1, stronger effect = lower value 0.981 | locus YCL029C, strain bik1, stronger effect = lower value 0.996 | locus YCL069W, strain vba3, stronger effect = lower value 0.987 | locus YCR088W, strain abp1, stronger effect = lower value 1 | locus YDL005C, strain med2, stronger effect = lower value 0.997 | locus YDL035C, strain GPR1, stronger effect = lower value 0.995 | locus YDL040C, strain nat1, stronger effect = lower value 0.99 | locus YDL074C, strain BRE1, stronger effect = lower value 0.976 | locus YDL101C, strain DUN1, stronger effect = lower value 1.02 | locus YDL185W, strain tfp1, stronger effect = lower value 0.996 | locus YDL192W, strain arf1, stronger effect = lower value 0.975 | locus YDR001C, strain nth1, stronger effect = lower value 0.98 | locus YDR069C, strain doa4, stronger effect = lower value 0.966 | locus YDR101C, strain arx1, stronger effect = lower value 0.964 | locus YDR137W, strain rgp1, stronger effect = lower value 0.991 | locus YDR159W, strain sac3, stronger effect = lower value 1.03 | locus YDR162C, strain NBP2, stronger effect = lower value 1.01 | locus YDR195W, strain ref2 1.01 | locus YDR297W, strain sur2, stronger effect = lower value 1 | locus YDR318W, strain mcm21, stronger effect = lower value 0.997 | locus YDR334W, strain swr1, stronger effect = lower value 0.991 | locus YDR335W, strain msn5, stronger effect = lower value 0.996 | locus YDR388W, stronger effect = lower value 0.979 | locus YDR392W, strain spt3, stronger effect = lower value 0.908 | locus YDR502C, strain sam2, stronger effect = lower value 0.967 | locus YEL003W, strain gim4, stronger effect = lower value 0.987 | locus YEL037C, strain rad23, stronger effect = lower value 0.992 | locus YEL061C, strain CIN8 (second series), stronger effect = lower value 0.989 | locus YEL061C, strain CIN8, stronger effect = lower value 1.01 | locus YER015W, strain faa2, stronger effect = lower value 0.992 | locus YER016W, strain bim1, stronger effect = lower value 0.985 | locus YER110C, stronger effect = lower value 0.986 | locus YER111C, strain swi4, stronger effect = lower value 1 | locus YER155C, strain BEM2 (second series), stronger effect = lower value 1.01 | locus YER155C, strain BEM2, stronger effect = lower value 0.997 | locus YER167W, strain BCK2, stronger effect = lower value 1 | locus YFR010W, strain ubp6, stronger effect = lower value 0.965 | locus YGL078C, strain dbp3, stronger effect = lower value 0.971 | locus YGL086W, strain mad1, stronger effect = lower value 0.964 | locus YGL167C, strain pmr1, stronger effect = lower value 0.98 | locus YGL173C, strain kem1, stronger effect = lower value 0.997 | locus YGL227W, strain vid30, stronger effect = lower value 1 | locus YGL240W, strain doc1, stronger effect = lower value 1 | locus YGL248W, strain PDE1, stronger effect = lower value 1.02 | locus YGL253W, strain hxk2, stronger effect = lower value 0.989 | locus YGR078C, strain PAC10, stronger effect = lower value 1.01 | locus YGR135W, strain pre9, stronger effect = lower value 1 | locus YGR229C, strain SMI1, stronger effect = lower value 1 | locus YGR252W, strain gcn5, stronger effect = lower value 0.924 | locus YHR013C, strain ard1, stronger effect = lower value 0.958 | locus YHR027C, strain rpn1, stronger effect = lower value 0.991 | locus YHR030C, strain SLT2, stronger effect = lower value 1.01 and 0.995 | locus YHR079C, strain IRE1 (second series), stronger effect = lower value 0.981 | locus YHR079C, strain IRE1, stronger effect = lower value 0.986 | locus YHR094C, strain hxt1, stronger effect = lower value 0.984 | locus YHR129C, strain ARP1, stronger effect = lower value 1.01 | locus YHR142W, strain chs7, stronger effect = lower value 0.975 | locus YHR200W, strain rpn10, stronger effect = lower value 0.987 | locus YIL066C, strain RNR3, stronger effect = lower value 1.01 | locus YIL073C, strain SPO22, stronger effect = lower value 0.957 | locus YIL125W, strain kgd1, stronger effect = lower value 0.968 | locus YIR030C, strain dcg1, stronger effect = lower value 0.975 | locus YJL092W, strain hpr5, stronger effect = lower value 0.991 | locus YJL095W, strain BCK1 (second series), stronger effect = lower value 1.01 | locus YJL095W, strain BCK1, stronger effect = lower value 1.01 and 1.06 | locus YJL115W, strain asf1, stronger effect = lower value 0.976 | locus YJL129C, strain trk1, stronger effect = lower value 0.982 | locus YJL134W, strain LCB3, stronger effect = lower value 1.01 | locus YJL154C, strain vps35, stronger effect = lower value 0.989 | locus YJL164C, strain tpk1, stronger effect = lower value 0.963 | locus YJL166W, strain qcr8, stronger effect = lower value 0.992 | locus YJL168C, strain set2, stronger effect = lower value 0.989 | locus YJL187C, strain SWE1 (second series), stronger effect = lower value 1 | locus YJL187C, strain SWE1, stronger effect = lower value 0.981 | locus YJR043C, strain POL32, stronger effect = lower value 0.986 | locus YJR066W, strain TOR1, stronger effect = lower value 0.94 | locus YJR075W, strain HOC1, stronger effect = lower value 1 | locus YKL009W, strain mrt4, stronger effect = lower value 0.949 | locus YKL068W, stronger effect = lower value 1 | locus YKL085W, strain MDH1 (second series), stronger effect = lower value 0.994 | locus YKL085W, strain MDH1, stronger effect = lower value 0.994 | locus YKL160W, strain elf1, stronger effect = lower value 0.973 | locus YKR001C, strain vps1, stronger effect = lower value 0.941 | locus YKR026C, strain gcn3, stronger effect = lower value 1.01 | locus YKR091W, strain srl3, stronger effect = lower value 0.989 | locus YLL001W, strain dnm1, stronger effect = lower value 0.982 | locus YLL026W, stronger effect = lower value 1 | locus YLL041C, strain sdh2, stronger effect = lower value 1 | locus YLR027C, strain aat2, stronger effect = lower value 0.995 | locus YLR039C, strain RIC1, stronger effect = lower value 0.812 | locus YLR058C, strain SHM2, stronger effect = lower value 1.01 | locus YLR102C, strain apc9, stronger effect = lower value 0.977 | locus YLR113W, strain HOG1, stronger effect = lower value 1.1 | locus YLR221C, strain rsa3, stronger effect = lower value 1.01 | locus YLR258W, strain gsy2, stronger effect = lower value 0.993 | locus YLR262C, strain YPT6 (second series), stronger effect = lower value 0.975 | locus YLR262C, strain YPT6, stronger effect = lower value 0.823 | locus YLR268W, strain sec22, stronger effect = lower value 0.954 | locus YLR320W, strain mms22, stronger effect = lower value 1 | locus YLR330W, strain CHS5, stronger effect = lower value 1.01 | locus YLR342W, strain FKS1 (second series), stronger effect = lower value 0.998 | locus YLR342W, strain FKS1, stronger effect = lower value 0.991 | locus YLR357W, strain rsc2, stronger effect = lower value 0.973 | locus YLR370C, strain arc18, stronger effect = lower value 0.998 | locus YLR371W, strain rom2, stronger effect = lower value 0.986 | locus YLR384C, strain iki3, stronger effect = lower value 1.02 | locus YLR418C, strain cdc73, stronger effect = lower value 0.917 | locus YML016C, strain PPZ1, stronger effect = lower value 1.02 | locus YML032C, strain rad52, stronger effect = lower value 0.989 | locus YML120C, strain ndi1, stronger effect = lower value 0.983 | locus YML124C, strain tub3, stronger effect = lower value 0.985 | locus YMR058W, strain fet3, stronger effect = lower value 0.994 | locus YMR078C, strain ctf18, stronger effect = lower value 0.986 | locus YMR125W, strain sto1, stronger effect = lower value 0.965 | locus YMR129W, stronger effect = lower value 0.988 | locus YMR205C, strain PFK2, stronger effect = lower value 0.984 | locus YMR223W, strain ubp8, stronger effect = lower value 1 | locus YMR231W, strain pep5, stronger effect = lower value 0.999 | locus YMR263W, strain SAP30, stronger effect = lower value 1.01 | locus YMR307W, strain GAS1, stronger effect = lower value 0.949 | locus YNL067W, strain RPL9B, stronger effect = lower value 1.01 | locus YNL071W, strain lat1, stronger effect = lower value 0.993 | locus YNL153C, strain GIM3, stronger effect = lower value 1.01 | locus YNL183C, strain NPR1, stronger effect = lower value 1.01 | locus YNL209W, strain ssb2, stronger effect = lower value 0.985 | locus YNL233W, strain BNI4, stronger effect = lower value 0.996 | locus YNL248C, strain rpa49, stronger effect = lower value 0.986 | locus YNL250W, strain rad50, stronger effect = lower value 1 | locus YNL271C, strain bni1, stronger effect = lower value 0.989 | locus YNL298W, strain CLA4, stronger effect = lower value 0.977 | locus YNL307C, strain MCK1, stronger effect = lower value 0.985 | locus YNL322C, strain KRE1 (second series), stronger effect = lower value 1 | locus YNL322C, strain KRE1, stronger effect = lower value 1.01 | locus YNR049C, strain mso1, stronger effect = lower value 0.989 | locus YNR052C, strain pop2, stronger effect = lower value 1.02 | locus YOL006C, strain TOP1, stronger effect = lower value 0.974 | locus YOL012C, strain htz1 0.736 | locus YOL147C, strain pex11, stronger effect = lower value 0.979 | locus YOR001W, strain rrp6, stronger effect = lower value 1.01 | locus YOR061W, strain CKA2, stronger effect = lower value 1.01 | locus YOR069W, strain VPS5, stronger effect = lower value 1.01 | locus YOR070C, strain gyp1, stronger effect = lower value 0.985 | locus YOR080W, strain dia2, stronger effect = lower value 1 | locus YOR083W, strain WHI5, stronger effect = lower value 0.967 | locus YOR106W, strain vam3, stronger effect = lower value 0.924 | locus YOR136W, strain idh2, stronger effect = lower value 0.974 | locus YOR144C, strain elg1, stronger effect = lower value 0.979 | locus YOR184W, strain ser1, stronger effect = lower value 0.979 | locus YOR231W, strain MKK1, stronger effect = lower value 1.01 | locus YOR265W, strain rbl2, stronger effect = lower value 1 | locus YOR270C, strain vph1, stronger effect = lower value 0.979 | locus YOR290C, strain snf2, stronger effect = lower value 0.944 | locus YOR316C, strain cot1, stronger effect = lower value 0.982 | locus YPL051W, strain arl3, stronger effect = lower value 0.982 | locus YPL055C, strain LGE1, stronger effect = lower value 0.991 | locus YPL078C, strain atp4, stronger effect = lower value 0.973 | locus YPL106C, strain sse1, stronger effect = lower value 0.997 | locus YPL240C, strain hsp82, stronger effect = lower value 0.986 | locus YPL241C, strain CIN2, stronger effect = lower value 1 | locus YPL256C, strain CLN2, stronger effect = lower value 1 | locus YPR119W, strain clb2, stronger effect = lower value 0.978 | locus YPR141C, strain kar3, stronger effect = lower value 0.994 | locus YPR163C, strain tif3, stronger effect = lower value 0.99 | locus YPR167C, strain met16, stronger effect = lower value 0.989 | strain wtn01, stronger effect = lower value 0.961
